Laboratory results: PubChem BioAssay (NCATS)
Results filed as inconclusive are left out. Active and inactive are the calls of the source. The call rests on the fitted dose curve.

Assay: S16 Schwann cell PMP22 intronic element beta-lactamase assay (AID 624044); further: nearly all actives have a fitted effect of over 15% in size
Settings: S16 rat Schwann cells, PMP22 element beta-lactamase FRET, 24 h; series mostly up to 38.3 µM
Excerpt: Description: Charcot-Marie-Tooth-Association [CMTA] National Center for Advancing Translational Sciences [NCATS] Charcot-Marie-Tooth (CMT) disease was first characterized by Jean-Martin Charcot and Pierre Marie in France and, independently, by Howard Henry Tooth in England in 1886. CMT is one of the most common inherited neurological diseases, affecting approximately 1 in 2,500 Americans. […] The most prevalent type of CMT is known as CMT1A and caused by a duplication of the PMP22 gene which leads to over-expression of this protein. PMP22 is a glycosylated intrinsic membrane protein accounting for 2-5% of the myelin protein content, and its over-expression results in demyelination and subsequently axonal loss. A pair of cellular transcription-based assays was developed in the S16 rat Schwann cell lines (Hai, M., et al., 2002) stably transfected with orthogonal reporters - firefly luciferase (Fluc) and beta-lactamase (beta-Lac) - whose expression is driven by an intronic regulatory element of the PMP22 gene (Jones, E.A., et al., 2011) to recapitulate endogenous expression of PMP22. The current assay employs Blac as a reporter of PMP22 expression. A comprehensive library of approved drugs, the NCGC Pharmaceutical Collection (Huang, R., et al., 2011), was screened in the cross-validating platform of the orthogonal reporter assays to identify drug modulators inhibitory towards PMP22 expression. A set of counter-screens was devised to address non-specific activity of the library. An ATP-dependent CellTiter-Glo assay (developed by Promega Corp) was utilized to control cell viability. In addition, biochemical Fluc enzyme assay was performed to assess direct inhibition of the Fluc enzymatic activity. References Hai, M., Muja, N., DeVries, G.H., Quarles, R.H. and Patel, P.I. Comparative analysis of Schwann cell lines as model systems for myelin gene transcription studies. J Neurosci Res, 2002. 69(4): pp 497-508 Huang, R., Southall, N., Wang, Y., Yasgar A., Shinn P., Jadhav, A. , Nguyen, D.-T. and Austin, C.P., The NCGC pharmaceutical collection: a comprehensive resource of clinically approved drugs enabling repurposing and chemical genomics. Sci Transl Med, 2011. 3(80): p. 80ps16.
S16 Schwann cell PMP22 intronic element beta-lactamase assay The beta-Lac-expressing S16 cells were seeded in black clear-bottom 1536 well plates at between 500-750 cells/6uL in DMEM medium containing 10% FBS, w/o phenol red. After overnight incubation at 37 degree Celsius/5% C02, 23 nL of compounds or DMSO were delivered to each well using a pin tool, followed by 24h-incubation at 37 degree Celsius/5% C02. Then one microl of LiveBLAzer FRET B/G detection mix (Invitrogen) was added to each well. An EnVision plate reader (PerkinElmer) was used to detect the dual beta-Lac output composed of fluorescence at 460nm for beta-Lac expression and FRET at 535nm for cell viability. The % signal at 535 nm was scaled to a full range of DMSO and zero and then normalized using the maximum response observed in the screen as 100% activity. The % signal at 460nm was normalized to the average readings of potassium clavulanate (a positive control) - treated cells relative to DMSO-treated cells (0% Activity). The concentration-effect curves were then classified based on curve quality (r2), response magnitude and degree of measured activity.

Structure (SMILES) | outcome
N=c1nc(N2CCCCC2)cc(N)n1O | inactive
Clc1ccc(Nc2nnc(Cc3ccncc3)c3ccccc23)cc1 | inactive
CCOC(=O)C1=C[C@]2(CC)CCCN3CCc4c(n1c1ccccc41)[C@@H]32 | inactive
COc1ccc2nc(S(=O)Cc3ncc(C)c(OC)c3C)[nH]c2c1 (stereo not drawn) | inactive
CCc1ccc(CCOc2ccc(CC3SC(=O)NC3=O)cc2)nc1 (stereo not drawn) | inactive
CCCCNc1cc(C(=O)O)cc(S(N)(=O)=O)c1Oc1ccccc1 | inactive
NCCCC(N)(C(=O)O)C(F)F (stereo not drawn) | inactive
CCCc1nn(C)c2c(=O)[nH]c(-c3cc(S(=O)(=O)N4CCN(C)CC4)ccc3OCC)nc12 | inactive
N[C@@H]1CONC1=O | inactive
CC(=O)Oc1ccccc1C(=O)O | inactive
C#Cc1cccc(Nc2ncnc3cc(OCCOC)c(OCCOC)cc23)c1 | inactive
NS(=O)(=O)c1cc2c(cc1Cl)NC=NS2(=O)=O | inactive
Cc1c(C)c2c(c(C)c1O)CCC(C)(COc1ccc(CC3SC(=O)NC3=O)cc1)O2 (stereo not drawn) | inactive
Nc1ccc(S(=O)(=O)Nc2ccnn2-c2ccccc2)cc1 | inactive
N#Cc1ccc(C(c2ccc(C#N)cc2)n2cncn2)cc1 | inactive
NC[C@H](O)c1ccc(O)c(O)c1 | inactive
Cc1ccc(N(CC2=NCCN2)c2cccc(O)c2)cc1 | inactive
CCOC(=O)N1CCC(=C2c3ccc(Cl)cc3CCc3cccnc32)CC1 | inactive
O=C1CCC(N2C(=O)c3ccccc3C2=O)C(=O)N1 (stereo not drawn) | inactive
CC(C)C[C@H](NC(=O)[C@@H](O)[C@H](N)Cc1ccccc1)C(=O)O | inactive
CC(c1cc2ccccc2s1)N(O)C(N)=O (stereo not drawn) | inactive
Cc1cc2c(C(C)C)c(O)c(O)c(C=O)c2c(O)c1-c1c(C)cc2c(C(C)C)c(O)c(O)c(C=O)c2c1O | inactive
NCCc1ccc(O)c(O)c1 | inactive
